Inconclusive results are not listed. A call without a number means that no potency is given here. The source made the active and inactive calls. Calls follow the shape of the dose curve; as a rule, active = well fitted activation curve with a large enough effect; inconclusive = small, poorly fitted or top-dose-only effect; inactive = no such curve, though single readings can be large or run the other way.
These molecules were tested against Arylsulfatase A (Homo sapiens) (UniProt P15289) (assay: qHTS screen for enhancers of Arylsulfatase A (ASA1): LOPAC Validation Assay (AID 720538)). Settings: ASA enzyme activity, LOPAC qHTS enhancer assay; series mostly up to 57.5 µM.
Description: Lysosomal storage diseases (LSDs) are caused by genetic mutations in genes encoding proteins important for normal lysosomal function. In affected patients, symptoms are usually not manifested unless the mutations result in more than 90% reduction of enzymatic activity of a specific lysosomal enzyme. […] Small molecules could function as enzyme enhancement agents by binding to and stabilizing mutant misfolded proteins in the endoplasmic reticulum (ER), allowing them to evade the ER associated degradation (ERAD), and eventually reach the lysosome. Moreover, small molecules is hypothesized to be able to enhance the residual activity of deficient lysosomal enzyme by either interacting directly with the mutant enzyme or indirectly by acting in different cellular pathways; resulting to increased levels of the mutant and partially functional protein in the lysosomal compartment.
A cell based assay in 1536 well plate format was developed to evaluate activity of the lysosomal sulfatase ASA1 enzyme. ASA1 is deficient in metachromatic leukodystrophy (MLD), an LSD characterized by progressive neurodegeneration for which specific treatment is not available. Compounds that are active may therefore have some therapeutic application for this disease. This assay was used to validate the ASA1 qHTS using the Sigma LOPAC library. In this assay increase in signal = enhanced ASA1 activity. Activation is the desired outcome for this assay.
NIH Chemical Genomics Center [NCGC]
NIH Molecular Libraries Probe Centers Network [MLPCN]
Assay Submitter (PI): Gustavo Maegawa, Johns Hopkins University School of Medicine
[2] Gieselmann V, et al. Acta Paediatr Suppl. 2008; 97: 15-21
Four microliter (~8,000 cells/well) of SV40-transformed skin fibroblasts from an MLD patient (ASA-I179S) were seeded into a 1,536 solid white plate. Cells were left to adhere for 6 hrs, followed by addition of 23 nL of compounds. Cells were incubated with compounds for 48h at 37 degree C and 5% CO2. Four microliter of 1 mM pNCS substrate/lysis buffer (0.5mM pNCS final concentration) was added and incubated for 14h at room temperature. To stop the reaction, […] of 5 N of NaOH (1N NaOH final concentration) was then added and fluorescence was measured using the ViewLux plate reader (Ex=525 nm; Em=598 nm).
Potency is read from the fitted curve at half-maximal effect.

Arylsulfatase A (Homo sapiens), sequence (P15289 whole entry, looked up): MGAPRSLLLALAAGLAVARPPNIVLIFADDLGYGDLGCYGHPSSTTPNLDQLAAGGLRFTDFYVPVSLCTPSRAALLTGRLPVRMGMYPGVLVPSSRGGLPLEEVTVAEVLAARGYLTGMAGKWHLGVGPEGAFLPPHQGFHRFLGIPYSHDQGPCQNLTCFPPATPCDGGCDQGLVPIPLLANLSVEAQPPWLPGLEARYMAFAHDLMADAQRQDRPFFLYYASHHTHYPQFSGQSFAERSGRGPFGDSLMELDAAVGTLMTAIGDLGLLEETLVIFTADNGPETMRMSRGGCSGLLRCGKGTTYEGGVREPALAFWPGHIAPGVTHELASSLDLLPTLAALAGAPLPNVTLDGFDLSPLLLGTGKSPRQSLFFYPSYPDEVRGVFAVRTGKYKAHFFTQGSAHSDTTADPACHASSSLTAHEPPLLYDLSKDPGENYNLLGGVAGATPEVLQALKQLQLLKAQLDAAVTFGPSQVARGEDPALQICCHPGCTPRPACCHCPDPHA

Row | SMILES | Potency
1 | COc1ccccc1N1CCN(CCN(C(=O)C2CCCCC2)c2ccccn2)CC1 | inactive
2 | O=C(CCc1ccc(O)cc1)c1c(O)cc(O)cc1O | 2.69 µM (active)
3 | CCN(CC)C(=S)SSC(=S)N(CC)CC | inactive
4 | O=c1ccc2ccc(O)c(O)c2o1 | inactive
5 | CCOC(=O)C(C)Oc1cccc2c(=O)n(CC(=O)Nc3ccc4c(c3)OCCO4)ccc12 (stereo unspecified) | inactive
6 | Oc1ccc(-c2nc(-c3ccc(F)cc3)c(-c3ccncc3)[nH]2)cc1 | inactive
7 | O=C1c2ccccc2-c2n[nH]c3cccc1c23 | inactive
8 | Nc1ccn([C@@H]2O[C@H](CO)[C@@H](O)C2O)c(=O)n1 (stereo partly specified) | inactive
9 | Cc1c(OCC(F)(F)F)ccnc1CS(=O)c1nc2ccccc2[nH]1 (stereo unspecified) | inactive
10 | O=C(c1ccccc1)c1ccc2n1CCC2C(=O)O (stereo unspecified) | inactive
11 | CC(=O)N1CCN(c2ccc(OC[C@H]3CO[C@](Cn4ccnc4)(c4ccc(Cl)cc4Cl)O3)cc2)CC1 | inactive
12 | CN(C)CCCC1(c2ccc(F)cc2)OCc2cc(C#N)ccc21 (stereo unspecified) | inactive
13 | O=C(O)c1cccnc1Nc1cccc(C(F)(F)F)c1 | inactive
14 | NNc1nncc2ccccc12 | inactive
15 | C[C@@H](N)C1CCC(C(=O)Nc2ccncc2)CC1 (stereo partly specified) | inactive
16 | O=c1c(O)c(-c2ccc(O)cc2O)oc2cc(O)cc(O)c12 | inactive
17 | NCCCCNCCCN | inactive
18 | Cc1cccc(C#Cc2ccccc2)n1 | inactive
19 | Nc1nc(N)c(N=O)c(OCC2CCCCC2)n1 | inactive
20 | OC(CN1CCN(c2cccc(Cl)c2)CC1)C(c1ccccc1)c1ccccc1 (stereo unspecified) | inactive
21 | O=Nc1c(-c2c(O)[nH]c3cc(Br)ccc23)[nH]c2ccccc12 | 21.3 µM (active)
22 | COc1ccc2cc([C@H](C)C(=O)O)ccc2c1 | inactive
23 | CC(C)c1ccc2c(c1)c(SC(C)(C)C)c(CC(C)(C)C(=O)O)n2Cc1ccc(Cl)cc1 | inactive
24 | O=c1cc(N2CCOCC2)oc2c(-c3ccccc3)cccc12 | inactive
25 | CC(=O)O[C@H]1C(=O)[C@@]2(C)C([C@H](OC(=O)c3ccccc3)[C@]3(O)C[C@H](OC(=O)[C@H](O)[C@@H](NC(=O)c4ccccc4)c4ccccc4)C(C)=C1C3(C)C)[C@]1(OC(C)=O)CO[C@@H]1C[C@@H]2O (stereo partly specified) | inactive
26 | CC1(C)C(=O)N(CCN2CCC(C(=O)c3ccc(F)cc3)CC2)c2ccccc21 | inactive
